Consider seven compounds from PubChem BioAssay (Tox21).

Each structure is given as a SMILES string. Unmarked numbers belong to inactive results. Results filed as inconclusive are left out. Calls of active or inactive are those of the source. Unless noted, the call rests on the fitted dose curve; in most records, active means well fitted curve in the direction sought with a large enough effect in the repeat runs; inconclusive means weak or mixed curves; inactive means no such curve, though single readings can be large; an effect the other way counts as inactive or inconclusive.

The target of assay [1] is Thyrotropin receptor (Homo sapiens) (UniProt P16473). Nature of the assay: qHTS assay to identify small molecule antagonists of the thyroid stimulating hormone receptor (TSHR) signaling pathway (AID 1259385; calls by dose curve; further: nearly all actives have a fitted effect of over 20% in size; further: potency means the concentration at half of the fitted maximal effect). The gist of the method: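 Antagonist mode: compound-treated TSHR-expressing HEK293 cells were stimulated with 1.5 ng/mL TSH (final) in presence of Ro20-1724 for 30 min at RT. HTRF cAMP detection after 1 h; each compound tested at 15 concentrations, triplicate.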
Chain of Thyrotropin receptor (Homo sapiens) (P16473 whole entry, looked up): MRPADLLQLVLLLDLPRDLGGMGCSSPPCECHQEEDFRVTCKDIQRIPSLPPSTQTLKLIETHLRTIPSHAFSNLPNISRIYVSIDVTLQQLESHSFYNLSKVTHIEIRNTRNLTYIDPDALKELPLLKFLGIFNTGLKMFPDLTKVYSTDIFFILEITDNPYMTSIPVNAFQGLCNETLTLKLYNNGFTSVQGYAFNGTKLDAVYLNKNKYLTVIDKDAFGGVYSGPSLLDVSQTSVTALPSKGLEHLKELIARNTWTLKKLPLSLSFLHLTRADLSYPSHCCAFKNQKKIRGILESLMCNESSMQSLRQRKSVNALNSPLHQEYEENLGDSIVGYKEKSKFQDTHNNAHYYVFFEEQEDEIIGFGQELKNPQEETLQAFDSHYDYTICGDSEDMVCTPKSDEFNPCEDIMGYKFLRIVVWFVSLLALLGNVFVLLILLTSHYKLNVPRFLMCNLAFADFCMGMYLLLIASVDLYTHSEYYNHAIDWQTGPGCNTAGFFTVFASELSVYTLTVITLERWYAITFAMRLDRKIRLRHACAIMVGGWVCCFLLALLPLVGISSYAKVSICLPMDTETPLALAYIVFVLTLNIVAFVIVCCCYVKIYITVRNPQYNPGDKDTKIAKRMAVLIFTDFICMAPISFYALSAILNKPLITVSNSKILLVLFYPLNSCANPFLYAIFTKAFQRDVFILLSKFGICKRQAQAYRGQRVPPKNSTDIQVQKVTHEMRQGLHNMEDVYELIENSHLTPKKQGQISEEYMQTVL
Background: qHTS replaces the single test concentration by a dilution series.

Assay [2] can be described thus: qHTS assay to identify small molecule agonists of the estrogen receptor alpha (ER-alpha) signaling pathway in the presence of an antagonist - cell viability counter screen (AID 1259386).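 Further: cells exposed to compounds for 22 h at 37 °C before the viability read; nearly all actives have a fitted effect of over 30% in size.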 Further: potency means the concentration at half of the fitted maximal effect. The gist of the method: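 Cytotoxicity was measured in parallel with the ERE-luciferase agonist screen, in the same wells. The cells were VM7Luc4E2, which endogenously express ER-alpha, and treatment was with compounds plus 10.0nM ICI-182,780 for 22hr.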

The target of assay [3] is Progesterone receptor (Homo sapiens) (UniProt P06401). Put plainly: qHTS assay to identify small molecule antagonists of the progesterone receptor (PR) signaling pathway (AID 1346795; active means well fitted inhibition curve with a large enough effect in the signal ratio in the repeat runs, not every such curve was filed as active; the % refers to the signal ratio; further: potency means the concentration at half of the fitted maximal effect). The gist of the method: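 PR-UAS-bla HEK293T cells carrying a UAS-driven beta-lactamase reporter were plated in medium with 2% charcoal-stripped FBS and rested 6 hr at 37C. Compounds were added with 1 nM R5020 (final) for 16 hr, then FRET substrate loaded 2 hr at room temperature.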
Chain of Progesterone receptor (Homo sapiens) (P06401 whole entry, looked up): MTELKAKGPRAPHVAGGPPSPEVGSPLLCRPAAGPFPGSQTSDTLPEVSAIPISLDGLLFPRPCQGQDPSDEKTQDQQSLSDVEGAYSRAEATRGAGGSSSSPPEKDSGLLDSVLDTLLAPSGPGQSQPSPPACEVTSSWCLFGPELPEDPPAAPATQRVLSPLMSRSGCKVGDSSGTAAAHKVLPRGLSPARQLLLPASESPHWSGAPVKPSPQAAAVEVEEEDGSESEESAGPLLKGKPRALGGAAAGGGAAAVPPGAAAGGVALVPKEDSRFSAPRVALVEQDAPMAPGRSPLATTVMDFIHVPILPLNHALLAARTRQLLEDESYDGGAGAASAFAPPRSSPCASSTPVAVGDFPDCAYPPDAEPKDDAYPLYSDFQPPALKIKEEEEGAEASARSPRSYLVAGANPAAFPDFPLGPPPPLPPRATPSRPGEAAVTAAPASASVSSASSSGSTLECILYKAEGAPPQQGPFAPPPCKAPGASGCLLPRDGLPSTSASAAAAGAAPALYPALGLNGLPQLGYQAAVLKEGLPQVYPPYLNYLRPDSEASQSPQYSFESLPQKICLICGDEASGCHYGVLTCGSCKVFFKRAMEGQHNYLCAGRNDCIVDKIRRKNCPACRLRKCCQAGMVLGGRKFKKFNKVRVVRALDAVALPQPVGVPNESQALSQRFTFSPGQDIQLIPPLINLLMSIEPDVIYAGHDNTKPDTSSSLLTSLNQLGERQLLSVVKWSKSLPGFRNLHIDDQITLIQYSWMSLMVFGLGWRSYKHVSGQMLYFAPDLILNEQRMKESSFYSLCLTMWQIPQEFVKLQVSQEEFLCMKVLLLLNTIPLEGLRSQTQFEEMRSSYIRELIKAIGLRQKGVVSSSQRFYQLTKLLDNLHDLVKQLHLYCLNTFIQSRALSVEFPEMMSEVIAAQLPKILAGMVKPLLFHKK

The nature of assay [4]: qHTS assay to identify small molecule antagonists of the progesterone receptor (PR) signaling pathway - cell viability counter screen (AID 1346798). Further: nearly all actives have a fitted effect of over 50% in size. Further: potency means the concentration at half of the fitted maximal effect. An outline of the steps: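 PR-UAS-bla HEK293T cells in medium with 2% charcoal-stripped FBS were treated with compounds plus R5020 for 16 hr at 37C. Cell viability was then read by CellTiter-Glo luminescence after 30 min at room temperature in the same wells.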

Assay [5] in a line: qHTS assay to identify small molecule agonists of the progesterone receptor (PR) signaling pathway - cell viability counter screen (AID 1346799; calls by dose curve; further: nearly all actives have a fitted effect of over 45% in size). An outline of the steps: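 PR-UAS-bla HEK293T cells, 3,000 per well in medium with 2% charcoal-stripped FBS, were preincubated 6 hr at 37C, then exposed to compounds for 16 hr; viability was read as CellTiter-Glo luminescence after 30 min at room temperature.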

Assay [6] can be described thus: qHTS assay to identify small molecule agonists of the TGF-beta/Smad signaling pathway (AID 1346859; active means well fitted activation curve with a large enough effect in the signal ratio in the repeat runs, not every such curve was filed as active; the % refers to the signal ratio; further: series mostly up to about 77 µM). The gist of the method: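 HEK 293T cells stably carrying a beta-lactamase reporter driven by the Smad binding element were seeded overnight, exposed to DMSO-dissolved compounds for 5 hr at 37 C, 5% CO2, then loaded with FRET substrate for 2 hr at room temperature.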

In assay [7] the target is Thyrotropin-releasing hormone receptor (Homo sapiens) (UniProt P34981). Put plainly: qHTS assay to identify small molecule antagonists of the thyrotropin-releasing hormone receptor (TRHR) signaling pathway (AID 1346877; active means well fitted inhibition curve with a large enough effect in the repeat runs, not every such curve was filed as active; further: series mostly up to about 51 µM). The gist of the method: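 Antagonism is measured as suppression of the calcium response to 1 nM TRH in TRHR-HEK293 cells that have been dye-loaded for 2 h at 37 °C after overnight plating. Each compound is tested at 15 concentrations in triplicate.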
Chain of Thyrotropin-releasing hormone receptor (Homo sapiens) (P34981 whole entry, looked up): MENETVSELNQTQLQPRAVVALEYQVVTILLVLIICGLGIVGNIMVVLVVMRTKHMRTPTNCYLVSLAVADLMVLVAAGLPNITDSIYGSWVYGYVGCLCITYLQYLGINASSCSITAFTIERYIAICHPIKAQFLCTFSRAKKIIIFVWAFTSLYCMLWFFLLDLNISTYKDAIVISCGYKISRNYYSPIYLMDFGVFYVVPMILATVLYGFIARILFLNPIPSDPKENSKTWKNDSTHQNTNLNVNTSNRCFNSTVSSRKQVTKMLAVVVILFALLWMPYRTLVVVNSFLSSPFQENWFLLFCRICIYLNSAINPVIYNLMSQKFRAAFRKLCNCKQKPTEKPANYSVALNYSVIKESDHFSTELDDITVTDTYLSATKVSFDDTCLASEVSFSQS

Assay [8] has the same target. Put plainly: qHTS assay to identify small molecule agonists of the thyrotropin-releasing hormone receptor (TRHR) signaling pathway (AID 1346891; calls by dose curve; further: series mostly up to about 58 µM). An outline of the steps: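 TRHR-expressing HEK293 cells were plated 18 h at 37 °C/5% CO2, loaded with calcium dye 2 h at 37 °C, then given compound in DMSO; fluorescence was read kinetically for 3 min at 1 s intervals.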
The nature of assay [9]: Human pregnane X receptor (PXR) small molecule agonists, qHTS cell viability counter screen (AID 1346977). Further: nearly all actives have a fitted effect of over 50% in size. Further: potency means the concentration at half of the fitted maximal effect. An outline of the steps: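 PXR-Luc HepG2 cells in medium with 5% charcoal-stripped FBS were pre-incubated 5hr, then exposed to compounds for 24hr at 37C. Viability was read in the same wells by CellTiter-Fluor fluorescence, reagent added after 23hr with a 1hr incubation.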

Assay [10] is described as follows: Caspase-3/7 induction in HepG2 cells by small molecules, qHTS assay (AID 1346978). Further: nearly all actives have a fitted effect of over 15% in size. The gist of the method:
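Caspase-3/7 induction was measured by Caspase-Glo 3/7 luminescence (30 min, room temperature) after a 17 hr compound exposure of wild-type HepG2 cells seeded at 2,000 per well and pre-incubated 5 hr.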

The nature of assay [11]: Caspase-3/7 induction in CHO-K1 cells by small molecules, qHTS cell viability counter screen (AID 1346979). Further: nearly all actives have a fitted effect of over 35% in size. Further: potency means the concentration at half of the fitted maximal effect. An outline of the steps:
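Wild-type CHO-K1 cells were seeded at 1,500 per well, rested 5hr at 37 C, then exposed to compounds in DMSO. After 16hr, CellTiter-Fluor reagent was added and fluorescence read 1hr later as the viability measure.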

A short description of assay [12]: Caspase-3/7 induction in CHO-K1 cells by small molecules, qHTS assay (AID 1346980). Further: nearly all actives have a fitted effect of over 15% in size. The gist of the method: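 Luminescent Caspase-Glo 3/7 read (30min, room temperature) quantified apoptosis induction. Cells were wild-type CHO-K1, treated with compound for 17hr at 37 C and 5% CO2.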
A short description of assay [13]: Caspase-3/7 induction in HepG2 cells by small molecules, qHTS cell viability counter screen (AID 1346981). Further: nearly all actives have a fitted effect of over 30% in size. Further: potency means the concentration at half of the fitted maximal effect. The gist of the method: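 Cell viability is measured as a cytotoxicity counter screen alongside the Caspase-Glo 3/7 readout in identical wells. Wild-type HepG2 cells are treated with test compounds for 16 hr at 37 C before CellTiter-Fluor addition and a 1-hr incubation.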

Assay [14] has as its target Nuclear receptor subfamily 1 group I member 2 (Homo sapiens) (UniProt O75469). Nature of the assay: Human pregnane X receptor (PXR) small molecule agonists, qHTS assay (AID 1346982). Further: nearly all actives have a fitted effect of over 35% in size. An outline of the steps: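 Cells: HepG2 stably carrying PXR-Luc. Medium held 5% charcoal-stripped FBS. Compounds in DMSO added after 5 hr plating, incubated 24 hr, then luminescence quantified with ONE-Glo.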

For assay [15], the target named is Nuclear receptor subfamily 1 group I member 2 (Rattus norvegicus) (UniProt Q9R1A7). Nature of the assay: Rat pregnane X receptor (rPXR) activation by small molecules, qHTS assay (AID 1346983). Further: nearly all actives have a fitted effect of over 20% in size. To be noted: rPXR luciferase reporter cells, One-Glo luminescence, 24 h; max activation: stronger effect = higher value. The gist of the method: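 Luminescent readout (One-Glo luciferase, 30 min room temperature) followed 24 hr compound treatment at 37 C of rPXR cells plated 2,000 per well and preincubated 5hr; qHTS format with compounds delivered in DMSO.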
Chain of Nuclear receptor subfamily 1 group I member 2 (Rattus norvegicus) (Q9R1A7 whole entry, looked up): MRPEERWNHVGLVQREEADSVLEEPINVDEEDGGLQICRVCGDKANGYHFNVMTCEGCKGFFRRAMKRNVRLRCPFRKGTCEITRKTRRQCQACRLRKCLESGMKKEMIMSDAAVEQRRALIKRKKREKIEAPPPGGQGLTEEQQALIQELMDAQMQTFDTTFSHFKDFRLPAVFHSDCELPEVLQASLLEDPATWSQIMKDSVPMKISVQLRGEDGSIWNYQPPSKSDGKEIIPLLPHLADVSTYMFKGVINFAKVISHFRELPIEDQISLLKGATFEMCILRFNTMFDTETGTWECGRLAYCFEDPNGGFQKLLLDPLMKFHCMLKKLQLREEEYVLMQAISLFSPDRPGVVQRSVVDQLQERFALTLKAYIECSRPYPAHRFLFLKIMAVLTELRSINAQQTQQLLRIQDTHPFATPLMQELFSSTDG

In assay [16] the target is Nuclear receptor subfamily 1 group I member 2 (Homo sapiens) (UniProt O75469). Put plainly: CYP3A4 induction through human pregnane X receptor (PXR) by small molecules, qHTS assay (AID 1346984). Further: nearly all actives have a fitted effect of over 40% in size. An outline of the steps: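 Quantitative HTS in DPX-2 cells, i.e. HepG2 transfected with PXR response element and CYP3A4-promoter luciferase. Compounds in DMSO incubated 24hr at 37C; then P450-Glo CYP3A4 substrate, 3uM final, 3hr; One-Glo luminescence.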
Chain of Nuclear receptor subfamily 1 group I member 2 (Homo sapiens) (O75469 whole entry, looked up): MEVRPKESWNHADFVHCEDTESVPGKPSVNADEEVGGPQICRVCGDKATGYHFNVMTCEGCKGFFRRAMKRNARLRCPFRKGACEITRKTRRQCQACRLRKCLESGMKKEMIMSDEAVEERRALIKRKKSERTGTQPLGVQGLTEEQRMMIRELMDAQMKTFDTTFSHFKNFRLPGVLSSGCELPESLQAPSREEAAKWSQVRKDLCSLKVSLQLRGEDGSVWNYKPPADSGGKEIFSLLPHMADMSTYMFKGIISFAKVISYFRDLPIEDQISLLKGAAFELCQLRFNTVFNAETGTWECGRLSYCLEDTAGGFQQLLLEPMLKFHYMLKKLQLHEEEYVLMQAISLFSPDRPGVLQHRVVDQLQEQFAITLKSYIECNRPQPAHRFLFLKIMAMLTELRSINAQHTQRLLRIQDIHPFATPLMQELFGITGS

The target is the same in assay [17]. Put plainly: Human pregnane X receptor (PXR) activation by small molecules, qHTS assay (AID 1346985). Further: nearly all actives have a fitted effect of over 40% in size. An outline of the steps: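 DPX-2 cells (HepG2 co-transfected with a PXR response element and a CYP3A4-promoter luciferase construct) were seeded at 2,000 per well, rested 5 hr at 37C, then exposed to DMSO-dissolved compounds for 24 hr. Activation was read as luciferase luminescence.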

The target in assay [18] is Progesterone receptor (Homo sapiens) (UniProt P06401). Nature of the assay: qHTS assay to identify small molecule agonists of the progesterone receptor (PR) signaling pathway (AID 1346784; calls by dose curve; further: nearly all actives have a fitted effect of over 30% in size; further: potency means the concentration at half of the fitted maximal effect). The gist of the method:
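PR-UAS-bla HEK 293T cells carrying a UAS-driven beta-lactamase reporter were seeded in medium with 2% charcoal-stripped FBS, preincubated 6 hr at 37C, then exposed to compounds in DMSO for 16 hr; agonism was read by LiveBLAzer B/G FRET fluorescence.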

The nature of assay [19]: qHTS assay to identify small molecule antagonists of the TGF-beta/Smad signaling pathway - cell viability counter screen (AID 1346824). Further: nearly all actives have a fitted effect of over 50% in size. An outline of the steps: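 Cytotoxicity counter-screen run in the same wells as the beta-lactamase Smad reporter read: CellTiter-Glo luminescence after 30 min at room temperature. HEK 293T SBE-bla cells had 5 hr compound exposure at 37 C with TGF-beta1 (0.25 ng/mL stock).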

Assay [20] in a line: qHTS assay to identify small molecule agonists of the TGF-beta/Smad signaling pathway - cell viability counter screen (AID 1346829). Further: nearly all actives have a fitted effect of over 45% in size. Further: potency means the concentration at half of the fitted maximal effect. An outline of the steps:
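Tox21 qHTS format: SBE-bla HEK 293T cells treated with DMSO-dissolved compounds for 5 hr; CellTiter-Glo luminescence after 30 min at room temperature.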
On the % scale 0 is the no-effect control and ±100 the full control effect.

Take `CCCCC(CC)COS(=O)(=O)O` (stereo not drawn): the Potency entry in [1], in assay [2], in assay [3], in [4], in assay [5] and in assay [6] was “inactive” each time. Also, the Potency result in assay [9], in [10], in assay [11], in [13], in assay [14] and in assay [16] was “inactive” throughout. For the same compound, the Potency result in assay [17] is “inactive”. Besides, the outcome in assay [7], in assay [8] and in [12] was inactive. Besides, the max activation in [15] is -1.14%.

In the case of `CCCCCCCC(=O)Oc1c(Br)cc(C#N)cc1Br`, the Potency result in assay [1], in assay [2], in assay [18], in [20], in assay [6] and in assay [9] was “inactive” in each case. Further, the Potency result in [10] and in [14] was “inactive” in each case. Besides, the outcome in assay [19], in assay [7], in [8] and in assay [12] was inactive.

Turning to `Cc1cc(CCC(=O)OCCOCCOCCOC(=O)CCc2cc(C)c(O)c(C(C)(C)C)c2)cc(C(C)(C)C)c1O`, the Potency result in assay [1], in assay [2], in assay [3], in [4], in assay [5] and in [20] was “inactive” throughout. Also, the Potency result in assay [6], in [9], in assay [10], in assay [11] and in assay [13] was “inactive” in each case. The call in [19], in [7], in [8] and in assay [12] was inactive.

With `CC(=O)OCC(=O)[C@@]1(OC(C)=O)[C@@H](C)C[C@H]2[C@@H]3C[C@H](F)C4=CC(=O)C=C[C@]4(C)[C@@]3(F)[C@@H](O)C[C@@]21C`, the Potency result in [1], in [2], in assay [20], in assay [9], in assay [10] and in assay [13] was “inactive” in each case. Also, in [18], the Potency is 0.237 µM (active). Further, the outcome in assay [19] and in [12] was inactive.

Take `CO[C@@H]1[C@@H](OC)[C@H](C)[C@@](O)(CC(=O)O)O[C@H]1[C@H](C)[C@H]1O[C@@]2(CC[C@@](C)([C@H]3CC[C@@](C)([C@@H]4O[C@@H]([C@H]5O[C@](C)(O)[C@H](C)C[C@@H]5C)C[C@@H]4OC4C[C@H](OC)[C@@H](OC)[C@H](C)O4)O3)O2)C[C@H](O)[C@H]1C` (stereo partly drawn): the Potency is 18.8 µM (active) in assay [1]; 2.37 µM (active) in assay [2]; 10.6 µM (active) in assay [3]; 18.8 µM (active) in assay [4]; 3.35 µM (active) in assay [9]; 1.33 µM (active) in [11]. In addition, the Potency in assay [13] was 3.76 µM (active). Further, the result in assay [19], in [7], in assay [8] and in assay [12] was inactive. The Potency entry in assay [20], in assay [6] and in assay [10] was “inactive” throughout.

In the case of `CCCCCc1ccco1`, the Potency entry in assay [1], in assay [2], in [3], in assay [4], in [5] and in [6] was “inactive” in each case. The Potency result in assay [9], in [10] and in [13] was “inactive” throughout. Besides, the outcome in [19], in [7], in [8] and in assay [12] was inactive.

Regarding `CC1CCC(C(C)CS)CC1S` (stereo not drawn), the Potency result in [1], in [2], in assay [3], in assay [4], in [5] and in assay [9] was “inactive” each time. Further, the Potency result in assay [10], in assay [11] and in [14] was “inactive” each time. For the same compound, in [20], the Potency is 54.9 µM (active). Moreover, the compound was called inactive in [7], in assay [8] and in assay [12].
